High-throughput results (PubChem BioAssay)
GPR151 ag = activators of human GPR151, primary screen, cell-based, PathHunter beta-arrestin, luminescence | AID 1508602, 2020 | 650,000 tested, 1% active | activation, % at 11.2 µM | G-protein coupled receptor 151 (Homo sapiens), Q8TDV0 | PathHunter beta-arrestin GPR151 cells; in the data active = activation above about 4.9%
TEAD-YAP block = TEAD-YAP interaction inhibition, primary screen, TEAD-YAP interaction inhibitor project, luminescence, HEK-TIYL cells; TEAD-Gal4/YAP UAS-luciferase luminescence; inhibition, % at 9.12 µM; 640,000 tested, 1.4% active; AID 1259422, 2018; in the data active = inhibition above about 32%
FBW7 act = FBW7 E3 ligase activators, primary screen, biochemical, AlphaScreen, human | F-box/WD repeat-containing protein 7 (Homo sapiens), Q969H0 | AlphaScreen FBW7–phospho-cyclin E peptide binding, activator screen | normalized activity (activation), % at 26.1 µM | 650,000 tested, 0.13% active | AID 1259310, 2017; in the data active = normalized activity above about 1.9%;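 note: purified mutant Fbw7 with reduced substrate affinity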
Target sequence (Q969H0 whole entry, looked up): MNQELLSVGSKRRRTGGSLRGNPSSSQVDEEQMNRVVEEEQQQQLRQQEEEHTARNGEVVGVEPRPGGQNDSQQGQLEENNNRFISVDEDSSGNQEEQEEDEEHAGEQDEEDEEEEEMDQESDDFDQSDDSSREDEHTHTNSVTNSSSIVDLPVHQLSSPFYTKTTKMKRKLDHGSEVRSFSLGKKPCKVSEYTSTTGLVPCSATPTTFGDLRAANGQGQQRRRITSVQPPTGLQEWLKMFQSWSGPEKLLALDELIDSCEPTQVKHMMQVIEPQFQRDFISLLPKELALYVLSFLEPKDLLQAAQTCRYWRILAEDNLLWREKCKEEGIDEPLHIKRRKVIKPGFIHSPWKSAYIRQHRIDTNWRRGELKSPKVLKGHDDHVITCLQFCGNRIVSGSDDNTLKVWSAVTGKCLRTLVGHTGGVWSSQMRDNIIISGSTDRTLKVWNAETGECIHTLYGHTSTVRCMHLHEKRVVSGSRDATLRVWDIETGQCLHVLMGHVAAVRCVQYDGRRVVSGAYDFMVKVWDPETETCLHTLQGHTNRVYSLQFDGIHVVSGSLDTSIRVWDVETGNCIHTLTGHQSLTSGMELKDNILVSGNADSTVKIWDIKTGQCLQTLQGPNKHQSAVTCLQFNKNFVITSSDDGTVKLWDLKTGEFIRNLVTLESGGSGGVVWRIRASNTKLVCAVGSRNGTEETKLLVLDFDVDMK
MITF inh = MITF inhibitors, primary screen, biochemical, AlphaScreen, human; Microphthalmia-associated transcription factor (Homo sapiens), O75030; AlphaScreen MITF homodimerization, bead proximity signal; inhibition, % at 2.6 µM; 650,000 tested, 0.91% active; AID 1259374, 2018; in the data active = inhibition above about 50%
GPR151 confirm = GPR151 activators, triplicate retest, confirmation, cell-based, PathHunter beta-arrestin, luminescence | shares compounds with GPR151 ag | GPR151 PathHunter beta-arrestin cells, 90 min; % of EA-reagent control over plate median | activation, % at 11.2 µM | 6,700 tested, under 10 active;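 active = mean percent activation across replicates above the confirmation screen cutoff of 4.91%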
GPR119 counter = GPR119 activators in beta-arrestin cells, counter-screen for GPR151 activator project, cell-based, PathHunter beta-arrestin, luminescence, triplicate; shares compounds with GPR151 ag; 90 min; 0 = compound-well median, 100 = enzyme-acceptor control; activation, % at 11.2 µM; 6,700 tested, 0.3% active; AID 1508611, 2020;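 active = mean percent activation in the counterscreen above 29.09%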;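 note: counterscreen on off-target GPR119 to flag nonselective hits from the GPR151 activator screen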
Each line names hits and unclear results; the compound was inactive in the other large screens (follow-up assays come after a bar, where shown). Hits are enriched below; roughly 3.5% of the tested compounds scored in any of these assays.

COc1ccc(N2C(=O)C3CCCN3C2c2ccccc2OC)cc1 (configuration not stated)	GPR151 ag 6.1 | GPR151 confirm inactive | GPR119 counter inactive
CCCCNC(=O)CC1Nc2c3ccccc3nc(=S)n2C1=O (configuration not stated)	GPR151 ag 9.6 | GPR151 confirm inactive | GPR119 counter inactive
COc1cc(C#N)ccc1OCC(=O)N(C)Cc1ccc(F)cc1	GPR151 ag 8.0 | GPR151 confirm inactive | GPR119 counter inactive
CCc1c(C)nc(N)n2c(SCC(=O)N3CCc4ccccc43)nnc12	none
CCOCCCNC(=O)c1oc(=O)c2ccccc2c1-c1ccc(C)cc1	none
C=C(C)Cn1c(=O)c2c(nc3n(Cc4ccco4)c(C)c(C)n23)n(C)c1=O	none
CCN(CC)C(=O)CSc1nnc(Cc2ccccc2)n1CC	none
Cc1cc(C)cc(NC(=O)COc2cccc(C)c2)c1	GPR151 ag 6.3 | GPR151 confirm inactive | GPR119 counter inactive
COc1cc(CN2CCN(C/C=C/c3ccccc3)CC2)c([N+](=O)[O-])cc1OC	none
Cc1ccc(NS(=O)(=O)c2c(C)ccc3nsnc23)cc1	GPR151 ag 5.2 | GPR151 confirm inactive | GPR119 counter inactive
CCN(CC)CCNCC(=O)N1CCCc2ccccc21	GPR151 ag 8.3 | GPR151 confirm inactive | GPR119 counter inactive
COc1ccc(N(C(=O)c2ccccc2Br)C2C=CS(=O)(=O)C2)cc1 (configuration not stated)	none
Cc1cc(NCCOc2ccccc2)nc(N2CCN(Cc3ccc4c(c3)OCO4)CC2)n1	GPR151 ag 6.0 | GPR151 confirm inactive | GPR119 counter inactive
CN(C)CCN(C(=O)/C=C\c1ccc([N+](=O)[O-])cc1)c1nc2ccccc2s1	none
O=C(c1nc2sccn2c1CNCCc1cccnc1)N1CCCC1	GPR151 ag 12 | GPR151 confirm inactive | GPR119 counter inactive
c1cc(-n2cnc(N3CCOCC3)n2)ccc1Nc1ncc2ccc(N3CCOCC3)cc2n1	none
CCCC(=O)C1=C(O)C(C(=O)OC)C(C)(C)CC1=Nc1ccccc1N (configuration not stated)	none
CCOC(=O)CCN(Cc1ccccc1F)S(=O)(=O)c1ccc(C)cc1	GPR151 ag 4.9 | GPR151 confirm inactive | GPR119 counter inactive
O=C(CSCc1c(Cl)cccc1Cl)N1CCCCC1	GPR151 ag 6.1 | GPR151 confirm inactive | GPR119 counter inactive
CSc1ccccc1C(=O)Nc1ccccc1Cl	GPR151 ag 8.2 | GPR151 confirm inactive | GPR119 counter inactive
O=C(CC(O)(C(F)(F)F)C(F)(F)F)Nc1ccccc1Br	none
O=C(Nc1ccc2c(c1)CN(S(=O)(=O)N1CCOCC1)CC2)C1CCCO1 (configuration not stated)	none
COC(=O)c1ccccc1NC(=O)Nc1nnc(N2CC(C)CC(C)C2)s1 (configuration not stated)	GPR151 ag 6.6 | GPR151 confirm inactive | GPR119 counter inactive
CC(=O)N1CCN(Cc2ccccc2Br)CC1	GPR151 ag 7.9 | GPR151 confirm inactive | GPR119 counter inactive
COc1ccc(C(=O)NC2CCSC2=O)cc1OC (configuration not stated)	none
CCOP(=O)(OCC)c1nc(-c2cccc3ccccc23)oc1NCc1ccco1	GPR151 ag 5.3 | GPR151 confirm inactive | GPR119 counter inactive
O=C(N/N=C/c1ccc(Cl)cc1)c1n[nH]c2c1CCCC2	none
COc1cc(Nc2nc3c(NCCO)ncnc3n2C(C)C)cc(OC)c1OC	none
CC(C(=O)OCC(=O)c1ccc(Br)cc1)N1C(=O)C2C3CCC(C3)C2C1=O (configuration not stated)	none
COc1ccc(N2CC(NC(=O)Nc3ccccc3C(N)=O)CC2=O)cc1OC (configuration not stated)	GPR151 ag 5.4 | GPR151 confirm inactive | GPR119 counter inactive
O=C(Nc1cccc(Cl)c1Cl)c1ccccc1[N+](=O)[O-]	none
CCOC(=O)C1=CN(Cc2ccc(OC)cc2)C=C(C(=O)OCC)C1c1ccccc1OC	none
Cc1ccc(C(=O)NCN2CCN(c3ccccc3)CC2)cc1	GPR151 ag 6.0 | GPR151 confirm inactive | GPR119 counter inactive
CC(C)=CCN1CCN(Cc2sccc2C)CC1CCO (configuration not stated)	GPR151 ag 12 | GPR151 confirm inactive | GPR119 counter inactive
O=C1NC(c2ccc(Cl)cc2)c2c(-c3ccccc3)n[nH]c21 (configuration not stated)	none
Clc1ccccc1CSc1nnc2c3ccccc3n(Cc3ccccc3)c2n1	none
CCCCNC(=O)/C(=C/c1ccccc1)NC(=O)/C=C/c1ccco1	GPR151 ag 17.5 | GPR151 confirm inactive | GPR119 counter inactive
CC(=O)c1ccc(NC(=O)CSc2ccc(C)cc2)cc1	GPR151 ag 5.5 | GPR151 confirm inactive | GPR119 counter inactive
COC(=O)c1ccc(COC(=O)c2ccc(OCc3c(C)noc3C)c(OC)c2)cc1	none
C/C(CC(=O)Nc1ccc2c(c1)OCCO2)=N\NC(=O)C(c1ccccc1)c1ccccc1	GPR151 ag 5.1 | GPR151 confirm inactive | GPR119 counter inactive
Cc1cc(Br)ccc1OCC(=O)Nc1cccc([N+](=O)[O-])c1	none
Cc1ccc(Nc2c(N)c(=O)oc3ccccc23)cc1	GPR151 ag 17.4 | GPR151 confirm inactive | GPR119 counter inactive
CCC(=O)c1ccccc1OCCCCN1CCN(C)CC1	none
COc1cc(OC)c([N+](=O)[O-])cc1/C=N/N1C(=O)C2C3C=CC(C4CC34)C2C1=O (configuration not stated)	none
CN1C(=O)c2oc3ccc(Br)cc3c(=O)c2C1c1ccccn1 (configuration not stated)	none
Cc1cc(C(=O)Nc2ccc(Br)c(C)n2)ccc1[N+](=O)[O-]	GPR151 ag 5.0 | GPR151 confirm inactive | GPR119 counter inactive
Nc1c(Br)cc(O)c2c1C(=O)c1ccccc1C2=O	none
